The values that follow come from PubChem BioAssay AID2322 (Broad Institute, 2010).

In all, about 27,000 compounds went through this assay and about 120 (0.44%) were called active. Only a selection was taken, and actives are over-represented in it overall. Unmarked numbers belong to inactive results. No stated cut-off is given here; in the data, active means inhibition above about 20%; inconclusive means no clear call, values can overlap the other calls; inactive means below that.

A word on the inhibition: it is the change of the read-out against control, counted positive when it falls.

This assay deals with Serine/threonine-protein kinase 33 (Homo sapiens) (UniProt Q9BYT3). Briefly: STK33 kinase inhibitors, primary screen, biochemical, luminescence, ADP-Glo, MBP substrate (AID 2322). As to conditions: at 12.5 µM, hits give high values.
Sequence of Serine/threonine-protein kinase 33 (Homo sapiens) (Q9BYT3 whole entry, looked up): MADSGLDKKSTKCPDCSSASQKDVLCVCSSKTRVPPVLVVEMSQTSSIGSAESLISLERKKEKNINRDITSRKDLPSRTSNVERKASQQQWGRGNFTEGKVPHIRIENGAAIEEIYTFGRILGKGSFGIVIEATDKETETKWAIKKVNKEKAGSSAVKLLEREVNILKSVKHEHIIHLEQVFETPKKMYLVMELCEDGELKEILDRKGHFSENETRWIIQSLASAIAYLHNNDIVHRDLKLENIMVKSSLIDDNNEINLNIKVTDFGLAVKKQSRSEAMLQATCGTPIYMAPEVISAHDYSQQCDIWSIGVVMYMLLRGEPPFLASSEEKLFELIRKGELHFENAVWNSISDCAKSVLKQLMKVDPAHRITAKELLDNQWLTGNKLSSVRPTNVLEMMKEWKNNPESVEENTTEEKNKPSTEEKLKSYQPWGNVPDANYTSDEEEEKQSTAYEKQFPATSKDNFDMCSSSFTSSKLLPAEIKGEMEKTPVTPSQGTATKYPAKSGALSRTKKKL
For `CC(=O)c1cccc(N(CC(=O)Nc2ccccc2C(F)(F)F)S(C)(=O)=O)c1`, the inhibition is 0.774%.
As for `C=CCN1C(=O)[C@]2(O[C@H](CCn3cc(CCO)nn3)[C@@H]([Si](C)(C)c3ccc(OC)cc3)[C@@H]2C)c2cc(N3CCOC3=O)ccc21`, the inhibition was -0.0517%.
To `O=C(CSc1nc2ccccc2s1)c1cc2ccccc2oc1=O` belongs -1.09%.
Under `COC(=O)c1ccc(NC(=O)CN(c2ccc(C)c(Cl)c2)S(C)(=O)=O)cc1` stands -2.86%; under `Cc1ccc(-c2nnc(SCC(=O)Nc3ccccc3OC(F)F)o2)cc1`, 2.8%; under `Cc1ccc(CN(C)C[C@H]2OCc3cn(nn3)CCCC(=O)N([C@@H](C)CO)C[C@H]2C)cc1`, 3.49%.
To `C[C@@H]1CN([C@@H](C)CO)C(=O)CCCn2cc(nn2)CO[C@@H]1CN(C)S(=O)(=O)c1cccc(F)c1` belongs -2.04%; to `Cc1ccc(S(=O)(=O)N(C)C[C@H]2Oc3ccc(NC(=O)Nc4cccc5ccccc45)cc3CC(=O)N([C@H](C)CO)C[C@H]2C)cc1`, 5.7%; to `CCOC(=O)c1c(NC(=O)Cn2nc([N+](=O)[O-])c(Br)c2C)sc2c1CCCC2`, 2.08%.
For the compound `COC(=O)c1ccc(NC(=O)CSc2nc(-c3ccccc3)cc(=O)[nH]2)cc1`, the inhibition was 4.41%.
Under `Cc1ccc2nc(-c3ccncc3)cc(C(=O)NCc3ccccn3)c2c1` stands -5.08%; under `C[C@@H]1CN([C@@H](C)CO)C(=O)Cc2cc(NC(=O)Nc3ccc4c(c3)OCO4)ccc2O[C@@H]1CN(C)CC1CCCCC1`, 1.59%.
To `COC(=O)c1cc(NC(=O)Cc2ccccc2[N+](=O)[O-])ccc1Cl` belongs 1.83%; to `CCCn1c2ccccc2c2nnc(SCC(=O)Nc3cccc4ccccc34)nc21`, 0.6%; to `Cc1ccc(NC(=O)COc2ccccc2C)c([N+](=O)[O-])c1`, 0.544%.
Under `COc1ccc(C)cc1S(=O)(=O)N1CCCC(C(=O)Nc2ccccc2C(F)(F)F)C1` (stereo not drawn) stands 1.43%; under `CCOC(=O)CCSc1nnc2c3ccccc3n(C)c2n1`, 0.466%; under `Cc1cc(OCc2nc3ccccc3s2)ccc1NC(=O)c1cccc(F)c1`, 0.681%.
In the case of `CCn1c(SCC(=O)Nc2ccc3c(c2)OCCO3)nnc1-c1ccncc1`, the inhibition was 0.907%.
Under `COc1ccc(N(CC(=O)Nc2cccnc2)S(C)(=O)=O)c(OC)c1` stands 1.05%; under `Cn1c(=O)c2c(nc(SCC(=O)NC(C)(C)C)n2Cc2ccccc2F)n(C)c1=O`, -1.84%; under `Cc1ccccc1OCC(=O)Nc1cc(-c2nc3ccccc3s2)c(Cl)cc1Cl`, -0.293%.
Turning to `COc1ccc(C(C)=O)cc1CSc1nnc(-c2ccc(Br)cc2)n1-c1ccccc1`, the inhibition is -0.65%.
Under `CNC[C@H]1OCc2cnnn2CCCC(=O)N([C@H](C)CO)C[C@@H]1C` stands 2.08%; under `O=C(CSc1nnc2c(n1)[nH]c1ccccc12)Nc1cccc(C(F)(F)F)c1`, 0.0503%; under `CCOC(=O)c1sc(NC(=O)c2cc(C)on2)c(C(=O)OCC)c1C`, -1.02%.
With `Cc1nn(CC(=O)NCc2ccccn2)c(C)c1[N+](=O)[O-]`, the inhibition was -1.47%.
Under `COc1ccc(NC(=O)CSc2nnc(-c3ccc(Br)cc3)n2C)cc1` stands -2.11%.
As for `CC(C)[C@H](CO)Nc1nc(Nc2cc(N)cc(Cl)c2)c2ncn(C(C)C)c2n1`, the inhibition is 89.6% (active).
For `Cc1ccc(NC(=O)CCCN2C(=O)c3ccccc3C2=O)cc1`, the inhibition was 0.883%.
On to `O=C(CSc1nc2sc3c(c2c(=O)[nH]1)CCC3)Nc1ccccc1C(F)(F)F`, for which the inhibition was -3.77%.
Under `COc1ccc(N(CC(=O)Nc2cc(C)ccc2OC)S(C)(=O)=O)cc1Cl` stands -2.26%; under `CCCC(O)C#Cc1cnc2c(c1)C(=O)N([C@H](C)CO)C[C@H](C)[C@H](CN(C)S(=O)(=O)c1ccc(C#N)cc1)O2` (stereo partly drawn), 2.14%; under `Cc1cccc(NC(=O)CSc2nnc3c4ccccc4nc(-c4ccccc4)n23)c1`, -2.64%.
With `CCOC(=O)C(C)Sc1ncnc2c1sc1nc(N3CCOCC3)c3c(c12)CC(C)(C)OC3` (stereo not drawn), the inhibition is -0.767%.
To `COc1cccc(NC(=O)CCC(=O)O)c1` belongs -2.64%; to `O=C(NCCCn1ccnc1)c1cc2c(s1)CCCC2`, -4.73%; to `O=C1c2ccccc2C(=O)N1CCCc1nc2ccccc2c(=O)n1-c1nc2ccccc2s1`, -0.682%.
Under `Cc1ccc([N+](=O)[O-])cc1NC(=O)CSc1nnc(-c2ccncc2)n1C` stands -0.493%; under `COC(=O)Nc1ccc(S(=O)(=O)N2CCCC(C(=O)Nc3ccc(N(C)C)cc3)C2)cc1` (stereo not drawn), -2.4%; under `COc1ccc(-c2cc(C(F)(F)F)n3nc(C(=O)NCCCN4CCOCC4)cc3n2)cc1OC`, -3.3%.
`C[C@@H]1CN([C@H](C)CO)C(=O)c2cc(NC(=O)Nc3ccc4c(c3)OCO4)ccc2O[C@H]1CN(C)Cc1ccc(-c2ccccc2)cc1`: the inhibition is 0.655%.
To `CN1CCN(S(=O)(=O)c2ccc(NC(=O)C3CC=CCC3C(=O)O)cc2)CC1` (stereo not drawn) belongs -6.02%; to `Cc1ccc(-c2nc3cc(NC(=O)COc4ccc([N+](=O)[O-])cc4)ccc3o2)cc1C`, 0.362%.
With `CCc1c(O)nc(SCC(=O)Nc2ccc(OC)cc2)n(-c2ccccc2C)c1=O`, the inhibition was -1.3%.
Under `CN1C(=O)C(O)(CC(=O)c2ccco2)c2cc([N+](=O)[O-])ccc21` (stereo not drawn) stands 1.09%; under `Cc1ccc(NC(=O)CSc2ncnc3sc(C)c(C)c23)cc1`, 5.19%.
For the compound `O=S(=O)(c1ccc(F)cc1)c1nc(-c2ccccc2Cl)oc1NCc1ccco1`, the inhibition is 4.44%.
Take `CS(=O)(=O)CCC(C(=O)N1CCOCC1)N1C(=O)c2ccc(Br)cc2C1=O` (stereo not drawn): the inhibition is -0.215%.
As to `N#Cc1c(NC(=O)C2CC(Cl)=CCC2C(=O)O)sc2c1CCC2` (stereo not drawn), the inhibition is -3.84%.
For `COc1cc2c(cc1NC(=O)CN(C)S(=O)(=O)c1ccc(Br)cc1)oc1ccccc12`, the inhibition is -2.44%.
Regarding `Cc1noc(C)c1S(=O)(=O)Nc1ccc2c(c1)CC(=O)N([C@@H](C)CO)C[C@H](C)[C@@H](CN(C)S(=O)(=O)c1cn(C)cn1)O2`, the inhibition is 1.65%.
Under `COC(=O)c1cc(OC)c(OC)cc1NC(=O)COc1ccc(Cl)cc1` stands -1.45%; under `Cc1ccc(NC(=O)CSc2nc3ccccc3s2)cc1[N+](=O)[O-]`, 1.36%; under `CCc1ccccc1NC(=O)COc1cc(O)c2c(=O)cc(-c3ccccc3)oc2c1`, 6.95%.
To `C[C@H]1CN([C@@H](C)CO)C(=O)CCCn2nncc2CO[C@@H]1CN(C)S(=O)(=O)c1cccc(C#N)c1` belongs 4.45%.
Under `C[C@H]1CN([C@@H](C)CO)C(=O)c2cc(NC(=O)Cc3cn(C)c4ccccc34)ccc2O[C@H]1CN(C)CC1CCCCC1` stands 0.289%.
As to `COc1ccc(NC(=O)CN2CCN(S(=O)(=O)c3ccc4ccccc4c3)CC2)cc1`, the inhibition was -0.51%.
Turning to `O=C(CCn1cnc2ccccc2c1=O)Nc1cccc(C(F)(F)F)c1`, the inhibition was -2.03%.
Turning to `COc1ccc(NC(=O)O[C@@H](c2ccc(OCCO)cc2)[C@@H](C)CCO)cc1`, the inhibition was 0.388%.
`S=c1cc(-c2ccccc2)oc(-c2ccccc2)c1`: the inhibition is 9.05%.
To `CN(CC(=O)Nc1ccccc1C#N)S(=O)(=O)c1ccc2ccccc2c1` belongs 1.4%.
On to `COc1ccc(S(=O)(=O)Nc2ccc3c(c2)C(=O)N([C@H](C)CO)C[C@H](C)[C@@H](CN(C)Cc2ccc(-c4ccccc4)cc2)O3)cc1`, for which the inhibition is 2.44%.
As to `C=CCn1c(SCc2nc3ccccc3[nH]2)nnc1-c1cccc(C)c1`, the inhibition is -1.59%.
To `O=C(CSc1nnc(-c2ccccc2)n1-c1ccc(Cl)cc1)Nc1ccc(Cl)cc1` belongs -3.34%.
`CCOc1ccc(NC(=O)CSc2nccc(C)n2)cc1`: the inhibition was -0.939%.
Consider `COc1ccccc1CC(=O)Nc1ccc(-c2nnc(-c3ccc(C)cc3)o2)cc1`, for which the inhibition was 6.73%.
To `C[C@H]1CN([C@@H](C)CO)C(=O)CCCn2cc(nn2)CO[C@@H]1CN(C)S(=O)(=O)c1ccc(-c2ccccc2)cc1` belongs -9.48%.
To `COC(=O)c1ccccc1NC(=O)CSc1n[nH]c(-c2ccncc2)n1` belongs 2.87%.
Regarding `Cc1nc2ccccc2n1CC(O)COc1ccc(C2C=CCC2)cc1` (stereo not drawn), the inhibition is -1.35%.
Under `Cc1ccc(-c2ccc(CCC(=O)O)n2-c2ccc(C(N)=O)cc2)cc1` stands -3.89%.
With `CCc1cc(C(=O)OC)c(NC(=O)CC2Sc3ccc(C(F)(F)F)cc3NC2=O)s1` (stereo not drawn), the inhibition is 26.1% (active).
Under `Cc1cc(C)c2oc(-c3cccc(NC(=O)COc4ccc(Br)cc4)c3C)nc2c1` stands 5.61%; under `Cc1ccc(-n2c(SCC(=O)Nc3ccc(F)c(F)c3)nnc2-c2cnccn2)cc1`, -2.72%.
Under `Cc1ccc(N(CC(=O)Nc2ccccc2Sc2ccccc2)S(C)(=O)=O)c(C)c1` stands -1.72%; under `CN(CC(=O)Nc1ccc(Br)cc1)S(=O)(=O)c1ccc2ccccc2c1`, -0.268%.
To `Cc1noc(C)c1NC(=O)Nc1ccc2c(c1)C(=O)N([C@H](C)CO)C[C@H](C)[C@@H](CN(C)C(=O)Nc1ccc(C(F)(F)F)cc1)O2` belongs 3.9%; to `O=C(Cn1ccc([N+](=O)[O-])n1)NCc1cccs1`, 4.56%.
